Test [1] is described as follows: qHTS for Inhibitors of the Aldehyde Dehydrogenase Family (ALDH1A2, ALDH1A3, ALDH2, ALDH3A1) (AID 2061307; further: nearly all actives have a fitted effect of over 50% in size; on Potency: test system not described further here; potency means the concentration at half of the fitted maximal effect). (In general: Quantitative high-throughput screening tests each substance at several concentrations.)
The target in test [2] is Aldehyde dehydrogenase, mitochondrial (Homo sapiens) (UniProt P05091). The experiment in a line: qHTS for Inhibitors of the Aldehyde Dehydrogenase Family (ALDH2) Primary screen (AID 2061308).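 Further: plate controls were vehicle for no effect and reference inhibitor for full effect; nearly all actives have a fitted effect of over 55% in size.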
Test [3] concerns the target Retinal dehydrogenase 2 (Homo sapiens) (UniProt O94788). The experiment in a line: qHTS for Inhibitors of the Aldehyde Dehydrogenase Family (ALDH1A2) Confirmation screens (AID 2061314). Further: potency means the concentration at half of the fitted maximal effect; nearly all actives have a fitted effect of over 65% in size.
Test [4] has as its target Retinaldehyde dehydrogenase 3 (Homo sapiens) (UniProt P47895). The experiment in a line: qHTS for Inhibitors of the Aldehyde Dehydrogenase Family (ALDH1A3) Primary screen (AID 2061315). Further: potency means the concentration at half of the fitted maximal effect.
For test [5], the target named is Aldehyde dehydrogenase 1A1 (Homo sapiens) (UniProt P00352). The experiment in a line: qHTS for Inhibitors of the Aldehyde Dehydrogenase Family (ALDH1A1) Confirmatory screens (AID 2061316). Further: nearly all actives have a fitted effect of over 65% in size. Further: potency means the concentration at half of the fitted maximal effect.
A short description of test [6]: BET inhibitor-based combinations targeting novel dependencies in MECOM-rearranged (r) AML: SET-2 cell line (AID 2202231).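 Further: plate controls were DMSO treated cells for no effect and wells without cells for full effect; nearly all actives have a fitted effect of over 35% in size.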 To be noted: SET-2 AML cells viability, CellTiter-Glo luminescence, 48 h; viability: stronger effect = lower value, series mostly up to about 46 µM. The essentials:
(§1)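 AML cell lines seeded at 500 cells/well, treated with 11-point dose curves for 48 h. Viability by CellTiter-Glo luminescence, normalised to DMSO and empty wells; activity expressed as AUC and per-cell-line Z-transformed AUC.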
For orientation: Cellular ATP, detected with luciferase, serves as a proxy for viable cell number.

Test [7] is described as follows: BET inhibitor-based combinations targeting novel dependencies in MECOM-rearranged (r) AML: OCI-AML3 cell line (AID 2202232).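 Further: series mostly up to about 46 µM; plate controls were DMSO vehicle wells for no effect and wells without cells for full effect; nearly all actives have a fitted effect of over 35% in size.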 The note with it: Potency: OCI-AML3 viability. The essentials:
as §1

A short description of test [8]: BET inhibitor-based combinations targeting novel dependencies in MECOM-rearranged (r) AML: MV-4-11 cell line (AID 2202233).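 Further: plate controls were DMSO for no effect and blank wells for full effect; nearly all actives have a fitted effect of over 45% in size.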 The essentials:
(§2)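 Cells at 500/well were exposed for 48 hr to MIPE v5.0 drugs as 11-point dose curves. Viability was read by CellTiter-Glo luminescence and normalized to DMSO and empty-well controls. Activity was expressed as AUC and per-cell-line Z-AUC.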

A short description of test [9]: BET inhibitor-based combinations targeting novel dependencies in MECOM-rearranged (r) AML: HNT-34 cell line (AID 2202234).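 Further: plate controls were vehicle wells for no effect and cell-free wells for full effect; nearly all actives have a fitted effect of over 35% in size.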 The gist of the method:
as §2

A short description of test [10]: BET inhibitor-based combinations targeting novel dependencies in MECOM-rearranged (r) AML: UCSD-AML1 cell line (AID 2202235).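 Further: series mostly up to about 46 µM; plate controls were DMSO vehicle wells for no effect and blank wells for full effect; nearly all actives have a fitted effect of over 40% in size.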 The gist of the method: as §2
Test [11] can be described thus: BET inhibitor-based combinations targeting novel dependencies in MECOM-rearranged (r) AML: AML-191 cell line (AID 2202236;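 further: plate controls were vehicle wells for no effect and wells without cells for full effect; nearly all actives have a fitted effect of over 35% in size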). The gist of the method:
as §1

Test [12] is described as follows: BET inhibitor-based combinations targeting novel dependencies in MECOM-rearranged (r) AML: AML-194 cell line (AID 2202237;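 further: plate controls were vehicle wells for no effect and wells without cells for full effect; nearly all actives have a fitted effect of over 40% in size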). The gist of the method: as §1
The target of test [13] is Retinaldehyde dehydrogenase 3 (Homo sapiens) (UniProt P47895). The experiment in a line: qHTS for Inhibitors of the Aldehyde Dehydrogenase Family (ALDH1A3) Confirmatory screens (AID 2061311). Further: nearly all actives have a fitted effect of over 60% in size.

Results filed as inconclusive are left out. Unmarked numbers belong to inactive results. Calls of active or inactive are those of the source. The call rests on the fitted dose curve; in most records, active means well fitted curve in the direction sought with a large enough effect; inconclusive means small, poorly fitted or top-dose-only effect, or another doubt; inactive means no such curve, though single readings can be large; an effect the other way counts as inactive or inconclusive.

As for `O=[S+]([O-])(Nc1ccc(-c2nc3ccccc3[nH]2)cc1)c1ccc2c(c1)OCO2`, the Potency entry in test [1], in test [2], in test [4] and in test [5] was “inactive” each time. Also, the Potency in [3] was 15.9 µM (active).
In the case of `Cc1[nH]c2ccccc2c1C1=C(NCCc2ccc(F)cc2)C(=O)N(C)C1=O`, the Potency in test [1] was 0.896 µM (active). Further, the Potency result in [2] and in test [4] was “inactive” each time.
Consider `O=C([C@H](Cc1ccc(O[S+](=O)([O-])c2cccnc2)cc1)N[S+](=O)([O-])c1cccc2cnccc12)N1CCN(c2ccccc2)CC1`, for which the Potency entry in test [1], in test [2] and in test [4] was “inactive” throughout.
Take `CN1CCN(c2ccc(Nc3nn4c(=O)c5ccccc5nc4s3)cc2)CC1`: the Potency result in [1], in test [2] and in [4] was “inactive” each time. Moreover, the figures for the Potency in [3] and in test [5] were 14.2 µM (active) and 12.7 µM (active), respectively.
For the compound `N#Cc1nc(Nc2ccc(F)cc2)nc(NC2CCCC2)n1`, the Potency in test [1] was 3.16 µM (active). In addition, the Potency result in test [2] and in test [4] was “inactive” in each case.
On to `COc1ccc(NC(=O)CN(C)C(=O)c2cc3c(s2)CCC3)cc1`, for which the Potency entry in [1], in [2] and in test [4] was “inactive” throughout.
Turning to `COC(=O)c1ccc(O)c2ncc(-c3ccc(C(=O)N4CCNCC4)cc3)cc12`, the Potency entry in test [1], in [2], in test [4] and in test [5] was “inactive” throughout.
Take `COc1ccc(C2Nc3ccccc3C(=O)N2Cc2ccccc2Cl)cc1COc1ccc(NC(C)=O)cc1` (stereo not given): the Potency in test [1] was 8.96 µM (active). The Potency result in test [2] and in [4] was “inactive” each time.
`O=C(OCC#CCSc1nnc(-c2cccc3ccccc23)o1)c1ccc(Br)cc1`: the Potency result in [1], in test [2], in test [4] and in [5] was “inactive” in each case.
Regarding `OCc1ccc(-c2ccc3ncnc(NCCc4cnc[nH]4)c3c2)o1`, the Potency entry in [1], in test [2] and in test [4] was “inactive” each time. Further, the Potency in [5] was 10.1 µM (active).
For the compound `O=C(O)c1ccc(-n2cccc2/C=C2\SC(=O)N(Cc3ccc(Br)cc3)C2=O)cc1`, in test [1], the Potency was 5.04 µM (active). The Potency entry in [2], in [4] and in [5] was “inactive” in each case.
Turning to `CN(Cc1ccco1)c1ncnc2ccc(-c3ccoc3)cc12`, the Potency result in [1], in [2] and in test [4] was “inactive” throughout. Besides, the Potency in [5] was 12.7 µM (active).
Regarding `CC(=O)C1CCN(c2ncc(-c3cccc(N(C)C)c3)s2)CC1`, the figures for the Potency in test [1] and in test [5] were 5.65 µM (active) and 10.1 µM (active), respectively. Besides, the Potency result in test [2] and in [4] was “inactive” each time.
In the case of `CSc1ccc(-c2cnc(N3CCC(C(N)=O)CC3)s2)cc1`, in test [1], the Potency is 3.18 µM (active). Also, the Potency result in test [2] and in [4] was “inactive” throughout.
For the compound `CCCCN(C)C(=O)Cn1nc(-c2ccc(Cl)cc2)ccc1=O`, the Potency entry in test [1], in test [2] and in test [4] was “inactive” in each case.
For `Cc1ccc2nc3sc(C(=O)Nc4ccncc4)cc3cc2c1`, the Potency is 11.3 µM (active) in test [1] and 14.2 µM (active) in [5]. The Potency result in [2] and in test [4] was “inactive” each time.
As to `Cc1cnc(-c2ccccc2C2COC2)nc1NCc1ccc(-n2ccnn2)cc1`, the Potency result in test [1], in test [2] and in test [4] was “inactive” each time.
On to `CC(C)Oc1cccc(-c2cnc(N3CCC(C(N)=O)CC3)s2)c1`, for which the Potency entry in [1], in test [2] and in test [4] was “inactive” throughout.
Regarding `CC(=O)N1CCc2cc(-c3nc(NC(=O)Cc4ccc5c(c4)OCO5)sc3C)ccc21`, the results for the Potency in [1] and in test [5] were 2.01 µM (active) and 10.1 µM (active), respectively. Besides, the Potency result in test [2] and in test [4] was “inactive” in each case.
Regarding `CNc1sc(-c2cccc3ccccc23)nc1C(=O)OC`, the Potency in test [1] was 15.9 µM (active); in test [5] it was 14.2 µM (active). The Potency entry in test [2] and in [4] was “inactive” throughout.
On to `O=C(O)c1ccc(S(=O)(=O)N[C@H](Cc2ccc(O)cc2)C(=O)O)cc1`, for which the Potency entry in test [1], in [2] and in test [4] was “inactive” each time. Further, the Potency in test [5] is 10.1 µM (active).
Consider `COc1ccc(C2Nc3ccccc3C(=O)N2CCc2ccc(Cl)cc2Cl)cc1COc1ccc(NC(C)=O)cc1` (stereo not given), for which the Potency in test [1] was 3.57 µM (active). The Potency entry in test [2] and in test [4] was “inactive” throughout.
Consider `COc1ccc(C2Nc3ccccc3C(=O)N2Cc2ccccc2)cc1COc1ccc(NC(C)=O)cc1` (stereo not given), for which, in test [1], the Potency is 3.18 µM (active). The Potency result in [2] and in test [4] was “inactive” throughout.
Turning to `O=C(O)C1CCN(c2ncc(-c3ccc4c(c3)OCCCO4)s2)CC1`, the figures for the Potency in [1] and in [4] were 1.52 µM (active) and 0.447 µM (active), respectively. The Potency entry in test [2] was “inactive”.
As usually defined, the viability is a read-out of living cells in per cent, often relative to untreated cells. As for `NCC(=O)Nc1cncc(-c2nn3c(=O)cc(N4CCNCC4)nc3s2)c1`, the Potency entry in test [1], in test [2], in [4], in test [7], in test [8] and in test [9] was “inactive” each time. In addition, the Potency entry in test [10], in test [11] and in [12] was “inactive” throughout. Besides, in [6], the viability was 111%.
Turning to `C/C=C/C=C/C(O)=C1/C(=O)[C@]2(C)C3/C(=C(O)/C=C/C=C/C)C(=O)C4(C)C1[C@]1(C)O[C@@]4(O)[C@@]3(C)O[C@@]12O`, the Potency result in [1], in [2] and in [4] was “inactive” each time. In addition, in test [5], the Potency is 12.3 µM (active).
Regarding `NC(=O)C1CCN(c2nc(-c3ccccc3[N+](=O)[O-])cs2)CC1`, the Potency in test [1] was 12.7 µM (active); in test [5], 5.04 µM (active). The Potency entry in [2] and in [4] was “inactive” in each case.
`NC(=O)C1CCN(c2nc(-c3ccccc3N)cs2)CC1`: the Potency was 7.12 µM (active) in [1] and 12.7 µM (active) in [5]. Besides, the Potency entry in [2] and in test [4] was “inactive” throughout.
For the compound `Cc1nc(-c2ccccc2)oc1-c1ccc2ncnc(NCc3ncc[nH]3)c2c1`, the Potency result in test [1], in [2] and in test [4] was “inactive” in each case.
For `N#Cc1nc(-c2ccc(COc3ccccc3)o2)oc1N1CCN(c2ccccc2)CC1`, the Potency result in [1] and in test [13] was “inactive” in each case.
Regarding `COc1ccc(C2Nc3ccccc3C(=O)N2CCCN(C)C)cc1COc1ccc(NC(C)=O)cc1` (stereo not given), in [1], the Potency was 7.12 µM (active). The Potency entry in [2] and in test [4] was “inactive” in each case.
Take `O=C(O)c1ccc(O)c2ncc(-c3ccc(C(=O)N4CCNCC4)cc3)cc12`: the Potency result in test [1], in test [2], in test [4] and in test [5] was “inactive” throughout.

Source of the values: PubChem BioAssay (NCATS).
